The whole screen tested about 5,500 compounds, of which about 2,000 (36%) were called active. Roughly 18% stayed inconclusive and do not appear here. Rule as the data show it: active = normalized growth mostly below about 0.91 (no sharp cut-off); inconclusive = no clear call, values can overlap the other calls; inactive = mostly above about 0.92. This is one part of the list.
Assay: chemical genetic growth profiling, strain panel (AID 1159580);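 also: tested at 20 µM; growth read once vehicle control cultures reached saturation at 30 °C; 1 = growth at the plate median or of vehicle wells; lower values mean less growth of the strain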
Conditions: growth OD

Measured: normalized growth

ClC1C(Cl)C(Cl)C(Cl)C(Cl)C1Cl (stereo unspecified)
inactive: S. cerevisiae deletion strains, locus YJR075W, strain HOC1, active compounds read low 0.926 | S. cerevisiae deletion strains, locus YKL009W, strain mrt4, active compounds read low 0.964 | S. cerevisiae deletion strains, locus YKL190W, strain CNB1, active compounds read low 0.954 | S. cerevisiae deletion strains, locus YKR026C, strain gcn3, active compounds read low 0.964 | S. cerevisiae deletion strains, locus YKR091W, strain srl3, active compounds read low 0.963 | S. cerevisiae deletion strains, locus YLL001W, strain dnm1, active compounds read low 0.938 | S. cerevisiae deletion strains, locus YLL026W, active compounds read low 0.956 | S. cerevisiae deletion strains, locus YLL041C, strain sdh2, active compounds read low 0.979 | S. cerevisiae deletion strains, locus YLR058C, strain SHM2, active compounds read low 0.942 | S. cerevisiae deletion strains, locus YLR102C, strain apc9, active compounds read low 0.935 | S. cerevisiae deletion strains, locus YLR113W, strain HOG1, active compounds read low 0.862 | S. cerevisiae deletion strains, locus YLR258W, strain gsy2, active compounds read low 0.969 | S. cerevisiae deletion strains, locus YLR268W, strain sec22, active compounds read low 0.949 | S. cerevisiae deletion strains, locus YLR330W, strain CHS5, active compounds read low 0.948 | S. cerevisiae deletion strains, locus YLR342W, strain FKS1 (second series), active compounds read low 0.947 | S. cerevisiae deletion strains, locus YLR357W, strain rsc2, active compounds read low 0.996 | S. cerevisiae deletion strains, locus YLR370C, strain arc18, active compounds read low 0.975 | S. cerevisiae deletion strains, locus YLR371W, strain rom2, active compounds read low 0.944 | S. cerevisiae deletion strains, locus YLR384C, strain iki3, active compounds read low 0.991 | S. cerevisiae deletion strains, locus YLR418C, strain cdc73, active compounds read low 0.843 | S. cerevisiae deletion strains, locus YML016C, strain PPZ1, active compounds read low 0.945 | S. cerevisiae deletion strains, locus YML032C, strain rad52, active compounds read low 0.927 | S. cerevisiae deletion strains, locus YML120C, strain ndi1, active compounds read low 0.978 | S. cerevisiae deletion strains, locus YMR078C, strain ctf18, active compounds read low 0.918 | S. cerevisiae deletion strains, locus YMR125W, strain sto1, active compounds read low 1.03 | S. cerevisiae deletion strains, locus YMR129W, active compounds read low 0.988 | S. cerevisiae deletion strains, locus YMR223W, strain ubp8, active compounds read low 0.956 | S. cerevisiae deletion strains, locus YMR231W, strain pep5, active compounds read low 1.01 | S. cerevisiae deletion strains, locus YMR263W, strain SAP30, active compounds read low 0.955 | S. cerevisiae deletion strains, locus YMR307W, strain GAS1, active compounds read low 1.07 | S. cerevisiae deletion strains, locus YNL067W, strain RPL9B, active compounds read low 0.968 | S. cerevisiae deletion strains, locus YNL128W, strain TEP1, active compounds read low 0.958 | S. cerevisiae deletion strains, locus YNL153C, strain GIM3, active compounds read low 0.969 | S. cerevisiae deletion strains, locus YNL183C, strain NPR1, active compounds read low 0.905 | S. cerevisiae deletion strains, locus YNL209W, strain ssb2, active compounds read low 0.992 | S. cerevisiae deletion strains, locus YNL233W, strain BNI4, active compounds read low 0.975 | S. cerevisiae deletion strains, locus YNL248C, strain rpa49, active compounds read low 0.995 | S. cerevisiae deletion strains, locus YNL250W, strain rad50, active compounds read low 0.909 | S. cerevisiae deletion strains, locus YNL271C, strain bni1, active compounds read low 0.948 | S. cerevisiae deletion strains, locus YNL298W, strain CLA4, active compounds read low 0.946 | S. cerevisiae deletion strains, locus YNL322C, strain KRE1 (second series), active compounds read low 0.969 | S. cerevisiae deletion strains, locus YNL322C, strain KRE1, active compounds read low 0.941 | S. cerevisiae deletion strains, locus YNR049C, strain mso1, active compounds read low 0.975 | S. cerevisiae deletion strains, locus YNR052C, strain pop2, active compounds read low 0.963 | S. cerevisiae deletion strains, locus YOL006C, strain TOP1, active compounds read low 0.843 | S. cerevisiae deletion strains, locus YOL012C, strain htz1 0.8 | S. cerevisiae deletion strains, locus YOR001W, strain rrp6, active compounds read low 0.963 | S. cerevisiae deletion strains, locus YOR061W, strain CKA2, active compounds read low 0.948 | S. cerevisiae deletion strains, locus YOR069W, strain VPS5, active compounds read low 0.963 | S. cerevisiae deletion strains, locus YOR070C, strain gyp1, active compounds read low 0.965 | S. cerevisiae deletion strains, locus YOR080W, strain dia2, active compounds read low 1.02 | S. cerevisiae deletion strains, locus YOR083W, strain WHI5, active compounds read low 0.914 | S. cerevisiae deletion strains, locus YOR106W, strain vam3, active compounds read low 0.942 | S. cerevisiae deletion strains, locus YOR136W, strain idh2, active compounds read low 0.962 | S. cerevisiae deletion strains, locus YOR144C, strain elg1, active compounds read low 0.94 | S. cerevisiae deletion strains, locus YOR184W, strain ser1, active compounds read low 0.977 | S. cerevisiae deletion strains, locus YOR231W, strain MKK1, active compounds read low 0.971 | S. cerevisiae deletion strains, locus YOR265W, strain rbl2, active compounds read low 0.981 | S. cerevisiae deletion strains, locus YOR290C, strain snf2, active compounds read low 0.921 | S. cerevisiae deletion strains, locus YOR316C, strain cot1, active compounds read low 0.924 | S. cerevisiae deletion strains, locus YPL055C, strain LGE1, active compounds read low 0.965 | S. cerevisiae deletion strains, locus YPL106C, strain sse1, active compounds read low 1.01 | S. cerevisiae deletion strains, locus YPL240C, strain hsp82, active compounds read low 0.978 | S. cerevisiae deletion strains, locus YPL241C, strain CIN2, active compounds read low 0.961 | S. cerevisiae deletion strains, locus YPR163C, strain tif3, active compounds read low 0.938 | S. cerevisiae deletion strains, strain wtn01, active compounds read low 0.932 | S. cerevisiae strains, strain wild type, active compounds read low 0.952
active: S. cerevisiae deletion strains, locus YKL068W, active compounds read low 0.902 | S. cerevisiae deletion strains, locus YKL085W, strain MDH1 (second series), active compounds read low 0.909 | S. cerevisiae deletion strains, locus YKL085W, strain MDH1, active compounds read low 0.909 | S. cerevisiae deletion strains, locus YKL160W, strain elf1, active compounds read low 0.873 | S. cerevisiae deletion strains, locus YKR001C, strain vps1, active compounds read low 0.879 | S. cerevisiae deletion strains, locus YLR027C, strain aat2, active compounds read low 0.916 | S. cerevisiae deletion strains, locus YLR039C, strain RIC1, active compounds read low 0.506 | S. cerevisiae deletion strains, locus YLR221C, strain rsa3, active compounds read low 0.872 | S. cerevisiae deletion strains, locus YLR262C, strain YPT6 (second series), active compounds read low 0.659 | S. cerevisiae deletion strains, locus YLR262C, strain YPT6, active compounds read low 0.57 | S. cerevisiae deletion strains, locus YLR320W, strain mms22, active compounds read low 0.622 | S. cerevisiae deletion strains, locus YLR342W, strain FKS1, active compounds read low 0.89 | S. cerevisiae deletion strains, locus YML124C, strain tub3, active compounds read low 0.929 | S. cerevisiae deletion strains, locus YMR058W, strain fet3, active compounds read low 0.846 | S. cerevisiae deletion strains, locus YMR205C, strain PFK2, active compounds read low 0.665 | S. cerevisiae deletion strains, locus YNL071W, strain lat1, active compounds read low 0.638 | S. cerevisiae deletion strains, locus YOL147C, strain pex11, active compounds read low 0.929 | S. cerevisiae deletion strains, locus YOR270C, strain vph1, active compounds read low 0.67 | S. cerevisiae deletion strains, locus YPL051W, strain arl3, active compounds read low 0.872 | S. cerevisiae deletion strains, locus YPL078C, strain atp4, active compounds read low 0.865 | S. cerevisiae deletion strains, locus YPL256C, strain CLN2, active compounds read low 0.821 | S. cerevisiae deletion strains, locus YPR119W, strain clb2, active compounds read low 0.923 | S. cerevisiae deletion strains, locus YPR141C, strain kar3, active compounds read low 0.89 | S. cerevisiae deletion strains, locus YPR167C, strain met16, active compounds read low 0.91

Source: PubChem BioAssay AID1159580 (chemical genetic matrix, 2015)
